The text below walks through data of PubChem BioAssay (Tox21).

A short description of assay [1]: qHTS assay to identify small molecule antagonists of the estrogen related receptor (ERR) signaling pathway from Tox21 library - cell viability counter screen (AID 1224834). Further: nearly all actives have a fitted effect of over 30% in size. The method in brief:
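Cytotoxicity of test substances is gauged in the same ERR cells used for the antagonist screen, after 17.5 h of compound treatment at 37 C, by CellTiter-Fluor fluorescence measured after 30 min.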

Assay [2] deals with Luciferin 4-monooxygenase (Photinus pyralis) (UniProt P08659). In words: qHTS assay to identify small molecule inhibitors of firefly luciferase (AID 1224835). Further: nearly all actives have a fitted effect of over 25% in size. An outline of the steps: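 Quantitative HTS format; KM concentrations of both substrates. Purified P. pyralis FLuc activity quantified from luminescence images.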
(In qHTS, concentration-response curves come from the screen itself.)

The nature of assay [3]: qHTS assay to identify small molecule agonists of the constitutive androstane receptor (CAR) signaling pathway - cell viability counter screen (AID 1224836). Further: nearly all actives have a fitted effect of over 45% in size. An outline of the steps: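 Viability read-out: CellTiter-Fluor fluorescence after 23 h compound exposure at 37 C/5% CO2 in double-stable HepG2-CYP2B6-hCAR cells, with PK11195 present at 0.75 uM final; compounds tested in 15-point titration.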

A short description of assay [4]: qHTS assay to identify small molecule antagonists of the constitutive androstane receptor (CAR) signaling pathway - cell viability counter screen (AID 1224837). Further: nearly all actives have a fitted effect of over 45% in size. The method in brief: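 Multiplexed cytotoxicity read-out for the CAR antagonist screen: double-stable HepG2-CYP2B6-hCAR cells co-treated with 50 nM CITCO (final) and compound over 15 concentrations, incubated 23 hr, then assessed by CellTiter-Fluor fluorescence.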

In assay [5] the target is Nuclear receptor subfamily 1 group I member 3 (Homo sapiens) (UniProt Q14994). As to the kind of experiment: qHTS assay to identify small molecule antagonists of the constitutive androstane receptor (CAR) signaling pathway (AID 1224838). Further: nearly all actives have a fitted effect of over 40% in size. The method in brief:
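Compounds were titrated across 15 concentrations onto HepG2 cells double-stably expressing hCAR and a CYP2B6-2.2kb reporter, together with 50 nM CITCO (final). After 24 h at 37 C, luciferase activity was measured by luminescence.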

Assay [6] shares this target. In words: qHTS assay to identify small molecule agonists of the constitutive androstane receptor (CAR) signaling pathway (AID 1224839).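 Further: HepG2 cells stably carrying human CAR and a CYP2B6 luciferase reporter; nearly all actives have a fitted effect of over 15% in size.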 An outline of the steps:
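Luminescence read-out (ONE-Glo, 30 min, room temperature) from double-stable HepG2-CYP2B6-hCAR cells exposed 24 h to 15-point compound series in presence of 0.75 uM PK11195 final.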

Assay [7] can be described thus: qHTS assay to identify small molecule antagonists of the estrogen related receptor signaling pathway with the pleiotropic PPARgamma coactivator (PGC) from Tox21 10K library - cell viability counter screen (AID 1224840; active means well fitted cell-killing curve with a large enough effect in the repeat runs, not every such curve was filed as active; further: nearly all actives have a fitted effect of over 40% in size). The method in brief: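 Step one, plate 2,000 PGC/ERR cells per well; step two, incubate 6 h at 37 C/5% CO2; step three, pin-transfer compounds; step four, incubate 17.5 h; step five, add CellTiter-Fluor and read fluorescence after 30 min.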

A short description of assay [8]: qHTS assay to identify small molecule antagonists of the estrogen related receptor signaling pathway with the pleiotropic PPARgamma coactivator (PGC) from Tox21 10K library (AID 1224841; call rule not given here; further: actives are mostly falling curves and most rising ones were filed inactive; nearly all actives have a fitted effect of over 50% in size). The method in brief: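 Antagonism in this quantitative HTS is taken from loss of luciferase signal in PGC/ERR cells. Cells (2,000/well) are treated with compounds in DMSO after a 6 h settling period and read by One-Glo luminescence after 18 h.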

A short description of assay [9]: qHTS assay to identify small molecule agonists of the estrogen related receptor signaling pathway with the pleiotropic PPARgamma coactivator (PGC) from Tox21 10K library (AID 1224842). Further: nearly all actives have a fitted effect of over 15% in size. The method in brief:
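PGC/ERR reporter cells (NTP line) were seeded 2,000 per well, rested 6 h at 37 C/5% CO2, then pin-dosed with compounds in DMSO for 18 h at 37 C; luciferase read by One-Glo luminescence after 30 min at room temperature.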

A short description of assay [10]: qHTS assay to identify small molecule agonists of the hypoxia (HIF-1) signaling pathway - cell viability counter screen (AID 1224844; calls by dose curve; further: nearly all actives have a fitted effect of over 50% in size). The method in brief: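 Tox21 10K compounds were added to HRE-bla ME-180 cells (0.5% dialyzed FBS) and incubated 17 hrs at 37C; ATP-based CellTiter-Glo luminescence then reported cell viability in the same wells.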
Assay [11] can be described thus: qHTS assay to identify small molecule agonists of H2AX (AID 1224845; active means well fitted activation curve with a large enough effect in the signal ratio in the repeat runs, not every such curve was filed as active; the % refers to the signal ratio). An outline of the steps:
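Wild-type CHO-K1 cells plated overnight, then exposed 3 hr at 37C to compounds at 15 concentrations (0.76% DMSO). Lysed, then HTRF anti-pH2AX(S139)-cryptate/anti-H2AX-d2 detection after 24 hr at room temperature; emissions 665 and 620 nm.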

Assay [12] in a line: qHTS assay to identify small molecule agonists of the hypoxia (HIF-1) signaling pathway (AID 1224846; active means well fitted activation curve with a large enough effect in the signal ratio in the repeat runs, not every such curve was filed as active; the % refers to the signal ratio). The method in brief:
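Steps: seed ME-180 HRE-bla cells (2,000/well, 0.5% dialyzed FBS); incubate 5 hrs at 37C; pin-transfer compounds or DMSO; incubate 17 hrs; add LiveBLAzer B/G substrate CCF4-AM; measure reporter activation by FRET.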

A short description of assay [13]: qHTS assay to identify small molecule agonists of H2AX - cell viability counter screen (AID 1224847; calls by dose curve; further: top concentration of the series differs between compounds; nearly all actives have a fitted effect of over 30% in size). An outline of the steps:
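CHO-K1 wt, 1000 cells/well, o/n 37C; cpds 15 conc, 3 h 37C, 0.76% DMSO; CellTiter-Glo, 30 min RT, luminescence.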

Assay [14] can be described thus: qHTS assay to identify small molecule antagonists of the estrogen related receptor (ERR) signaling pathway from Tox21 library (AID 1224848). Further: nearly all actives have a fitted effect of over 50% in size. An outline of the steps: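 Screening used an ERR reporter line supplied by NTP, exposed for 18 h at 37 C to library compounds delivered in DMSO. Signal was luciferase luminescence developed with ONE-Glo at room temperature for 30 min.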

The nature of assay [15]: qHTS assay to identify small molecule agonists of the estrogen related receptor (ERR) signaling pathway from Tox21 library (AID 1224849; calls by dose curve; further: nearly all actives have a fitted effect of over 15% in size). The settings on record: ERR reporter cell line, ONE-Glo luciferase, 18 h; at 92.4 µM (top of the series) unless noted. An outline of the steps:
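Agonist signal is luciferase luminescence from an ERR reporter cell line treated 18 h at 37 C with DMSO-dissolved compounds, read 30 min after ONE-Glo addition at room temperature.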

Assay [16] in a line: qHTS RealTime-Glo MT Cell Viability Assay in HepG2 cells - 24 hour (AID 1224867). Further: nearly all actives have a fitted effect of over 50% in size. The method in brief:
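Tox21 10K library screened in qHTS format on HepG2 cells carrying RealTime-Glo reagents. Compounds were added after a 5 h preincubation, and the luminescent signal from continuous culture was measured repeatedly during 40 h treatment.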

A short description of assay [17]: qHTS RealTime-Glo MT Cell Viability Assay in HEK293 cells - 32 hour (AID 1224868). The method in brief: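 Luminescence generated by NanoLuc from substrate produced by living HEK293 cells served as the viability signal. Each value reflects the reading at its stated time point during continuous 40 h compound exposure at 37 C.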
Assay [18] in a line: A CellTox Green Cytotoxicity Assay to monitor cytotoxicity in HEK293 cells - 0 hour (AID 1224869). Further: nearly all actives have a fitted effect of over 50% in size. An outline of the steps:
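Cytotoxicity was tracked continuously in HEK293 cells by a DNA-binding dye excluded from viable cells. Compounds were transferred in DMSO 5 h after seeding; fluorescence was recorded at intervals up to 40 h.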

Assay [19] can be described thus: qHTS RealTime-Glo MT Cell Viability Assay in HepG2 cells - 40 hour (AID 1224870). Further: nearly all actives have a fitted effect of over 50% in size. An outline of the steps: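 HepG2 cells mixed with RealTime-Glo MT reagents (NanoLuc plus cell-permeant prosubstrate) were seeded at 600 cells/well, incubated 5 h at 37 C/5% CO2, then pinned with compounds in DMSO; nonlytic luminescence tracked viability during 40 h treatment.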
For assay [20], the target named is Thyrotropin receptor (Homo sapiens) (UniProt P16473). In words: qHTS assay to identify small molecule agonists of the thyroid stimulating hormone receptor (TSHR) signaling pathway (AID 1224843; calls by dose curve; further: nearly all actives have a fitted effect of over 45% in size). An outline of the steps:
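Cell line HEK293 with TSHR; density 800/well. Exposure 30 min RT. Readout HTRF cAMP (cAMP-d2/anti-cAMP-cryptate), 1 h RT before reading.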

Structures are written as SMILES. Values without a mark were called inactive. Results filed as inconclusive are left out. The source made the active and inactive calls. Unless noted, the call rests on the fitted dose curve; in most records, active means well fitted curve in the direction sought with a large enough effect in the repeat runs; inconclusive means weak or mixed curves; inactive means no such curve, though single readings can be large; an effect the other way counts as inactive or inconclusive.
On the % scale 0 is the no-effect control and ±100 the full control effect.

Luciferin 4-monooxygenase (Photinus pyralis), sequence (P08659 whole entry, looked up): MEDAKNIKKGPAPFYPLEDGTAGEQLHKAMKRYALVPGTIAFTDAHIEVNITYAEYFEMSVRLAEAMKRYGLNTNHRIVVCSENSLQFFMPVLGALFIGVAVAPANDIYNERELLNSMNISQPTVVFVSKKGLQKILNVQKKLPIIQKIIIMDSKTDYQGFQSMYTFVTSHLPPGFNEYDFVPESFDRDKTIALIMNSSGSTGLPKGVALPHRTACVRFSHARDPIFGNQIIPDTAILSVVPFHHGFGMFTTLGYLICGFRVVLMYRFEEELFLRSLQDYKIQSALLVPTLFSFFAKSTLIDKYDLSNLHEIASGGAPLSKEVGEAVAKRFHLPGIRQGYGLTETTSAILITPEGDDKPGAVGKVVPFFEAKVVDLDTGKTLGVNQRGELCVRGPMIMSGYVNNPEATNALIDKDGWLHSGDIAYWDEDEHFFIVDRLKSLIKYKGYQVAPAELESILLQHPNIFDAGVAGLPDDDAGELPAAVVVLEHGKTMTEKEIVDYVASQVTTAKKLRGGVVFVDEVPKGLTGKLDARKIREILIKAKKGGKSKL
Nuclear receptor subfamily 1 group I member 3 (Homo sapiens), sequence (Q14994 whole entry, looked up): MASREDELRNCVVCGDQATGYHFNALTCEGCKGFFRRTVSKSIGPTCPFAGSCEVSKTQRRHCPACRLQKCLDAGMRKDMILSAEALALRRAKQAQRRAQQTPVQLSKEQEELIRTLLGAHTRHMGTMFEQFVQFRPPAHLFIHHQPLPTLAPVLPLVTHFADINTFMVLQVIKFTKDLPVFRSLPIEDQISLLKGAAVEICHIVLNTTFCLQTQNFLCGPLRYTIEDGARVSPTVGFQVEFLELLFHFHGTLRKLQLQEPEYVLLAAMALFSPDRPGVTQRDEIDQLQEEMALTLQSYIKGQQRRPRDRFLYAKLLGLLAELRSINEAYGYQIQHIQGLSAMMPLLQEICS
Thyrotropin receptor (Homo sapiens), sequence (P16473 whole entry, looked up): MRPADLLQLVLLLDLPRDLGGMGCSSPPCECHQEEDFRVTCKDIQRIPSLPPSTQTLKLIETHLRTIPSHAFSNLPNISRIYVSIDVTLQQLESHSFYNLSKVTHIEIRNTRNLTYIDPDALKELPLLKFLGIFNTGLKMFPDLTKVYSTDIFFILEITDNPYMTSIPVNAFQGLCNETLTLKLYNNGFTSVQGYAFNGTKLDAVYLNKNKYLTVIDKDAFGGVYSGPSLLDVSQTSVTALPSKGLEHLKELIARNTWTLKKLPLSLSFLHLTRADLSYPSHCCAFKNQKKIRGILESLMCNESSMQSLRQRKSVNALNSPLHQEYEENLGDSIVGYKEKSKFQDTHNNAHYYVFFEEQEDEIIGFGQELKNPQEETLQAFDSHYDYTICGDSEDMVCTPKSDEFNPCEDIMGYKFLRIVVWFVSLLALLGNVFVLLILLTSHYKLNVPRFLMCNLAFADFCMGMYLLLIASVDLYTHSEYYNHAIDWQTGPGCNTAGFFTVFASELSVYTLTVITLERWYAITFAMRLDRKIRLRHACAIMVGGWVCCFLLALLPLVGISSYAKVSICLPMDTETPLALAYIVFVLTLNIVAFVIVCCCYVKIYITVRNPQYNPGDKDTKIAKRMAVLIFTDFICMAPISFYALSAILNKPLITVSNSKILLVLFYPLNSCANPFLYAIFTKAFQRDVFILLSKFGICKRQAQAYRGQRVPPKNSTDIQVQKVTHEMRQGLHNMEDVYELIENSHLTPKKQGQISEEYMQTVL

With `CCN1CC(CCN2CCOCC2)C(c2ccccc2)(c2ccccc2)C1=O` (configuration not stated), the Potency entry in [1], in assay [2], in assay [3], in assay [4], in [5] and in assay [6] was “inactive” throughout. Also, the Potency result in assay [7], in [8], in assay [9], in assay [10], in assay [11] and in assay [13] was “inactive” each time. In addition, the Potency entry in [14], in assay [16], in assay [17], in assay [18] and in [19] was “inactive” each time. Also, the call in [12] was inactive. Besides, the activity change, positive = activation in assay [15] is -6.21% [at 42.5 µM].

On to `Cc1ccc([N+](=O)[O-])cc1Cl`, for which the Potency entry in assay [1], in assay [2], in [3], in assay [4], in assay [5] and in assay [6] was “inactive” each time. The Potency result in assay [7], in assay [8], in assay [9], in assay [20], in assay [10] and in [11] was “inactive” throughout. The Potency entry in assay [13], in assay [14], in assay [16], in assay [17], in [18] and in [19] was “inactive” each time. Moreover, the call in assay [12] was inactive. For the same compound, the activity change, positive = activation in assay [15] was 14.6% (active).

In the case of `FC(F)(F)c1ccccc1`, the Potency result in assay [1], in [2], in assay [3], in assay [4], in assay [5] and in assay [6] was “inactive” in each case. The Potency entry in assay [7], in assay [8], in assay [9], in assay [20], in assay [10] and in assay [11] was “inactive” throughout. The Potency entry in assay [13], in assay [14], in [16], in assay [17], in [18] and in [19] was “inactive” throughout. In addition, the result in assay [12] was inactive. The activity change, positive = activation in assay [15] was 2.08%.

With `O=S(=O)(O)C(F)(F)F`, the Potency result in assay [1], in [2], in assay [3], in [4], in assay [5] and in [6] was “inactive” throughout. The Potency result in assay [7], in assay [8], in assay [9], in assay [20], in assay [10] and in [11] was “inactive” throughout. For the same compound, the Potency result in [13], in assay [14], in [16], in assay [17], in [18] and in assay [19] was “inactive” in each case. The call in assay [12] was inactive. Also, in [15], the activity change, positive = activation is 4.04%.

For the compound `CCCCNCCCC`, the Potency entry in [1], in assay [2], in [3], in assay [4], in assay [5] and in assay [6] was “inactive” throughout. The Potency result in [7], in assay [8], in assay [9], in assay [20], in assay [10] and in assay [11] was “inactive” in each case. In addition, the Potency entry in [13], in assay [14], in [16], in assay [17] and in assay [18] was “inactive” in each case. For the same compound, in assay [12], the compound was classed as inactive. Further, the activity change, positive = activation in [15] is 0.877%.

As to `CCCCC1CCC(=O)O1` (configuration not stated), the Potency result in assay [1], in assay [2], in assay [3], in [4], in [5] and in assay [6] was “inactive” throughout. Moreover, the Potency entry in assay [7], in [8], in assay [9], in assay [20], in [10] and in [11] was “inactive” throughout. In addition, the Potency entry in [13], in [14], in [17], in [18] and in assay [19] was “inactive” in each case. In addition, the result in assay [12] was inactive. In addition, the activity change, positive = activation in [15] is -0.824%.
